Hits are enriched below; roughly 3.3% of the tested compounds scored in any of these assays.
TsaE inh: qHTS Assay for Inhibitors of YjeE; Potency, µM; 0.05% of 71,000 active; purified YjeE enzyme, qHTS inhibition assay; AID 605, 2007
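Fluorescence polarization of a BODIPY Texas Red–ADP probe (2 uM) bound to purified YjeE (10 uM) was read after 15 min room-temperature incubation with compounds. Loss of polarization marks inhibitors; ADP serves as titrated control.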
TSHR ag: qHTS Assay for Agonists of the Thyroid Stimulating Hormone Receptor; Thyrotropin receptor (Homo sapiens), P16473; HEK293-CNG-TSHR cells (CNG channel as cAMP sensor), membrane potential dye, cAMP; Potency, µM (highest dose often 57.1 µM), for inactives: at the highest dose activation, most hits filed as activators; 0.48% of 73,000 active; AID 926, 2007; active = well fitted activation curve with a large enough effect in the main read-out, with a control signal flat, not every such curve was filed as active; inconclusive = small, poorly fitted or top-dose-only effect, or a change in a side signal; inactive = no such curve, though single readings can be large or run the other way; % of control where 0% means no effect;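 note: the control signal comes from parental cells without the receptor; potency is the fitted concentration of half-maximal effect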
Target sequence (P16473 whole entry, looked up): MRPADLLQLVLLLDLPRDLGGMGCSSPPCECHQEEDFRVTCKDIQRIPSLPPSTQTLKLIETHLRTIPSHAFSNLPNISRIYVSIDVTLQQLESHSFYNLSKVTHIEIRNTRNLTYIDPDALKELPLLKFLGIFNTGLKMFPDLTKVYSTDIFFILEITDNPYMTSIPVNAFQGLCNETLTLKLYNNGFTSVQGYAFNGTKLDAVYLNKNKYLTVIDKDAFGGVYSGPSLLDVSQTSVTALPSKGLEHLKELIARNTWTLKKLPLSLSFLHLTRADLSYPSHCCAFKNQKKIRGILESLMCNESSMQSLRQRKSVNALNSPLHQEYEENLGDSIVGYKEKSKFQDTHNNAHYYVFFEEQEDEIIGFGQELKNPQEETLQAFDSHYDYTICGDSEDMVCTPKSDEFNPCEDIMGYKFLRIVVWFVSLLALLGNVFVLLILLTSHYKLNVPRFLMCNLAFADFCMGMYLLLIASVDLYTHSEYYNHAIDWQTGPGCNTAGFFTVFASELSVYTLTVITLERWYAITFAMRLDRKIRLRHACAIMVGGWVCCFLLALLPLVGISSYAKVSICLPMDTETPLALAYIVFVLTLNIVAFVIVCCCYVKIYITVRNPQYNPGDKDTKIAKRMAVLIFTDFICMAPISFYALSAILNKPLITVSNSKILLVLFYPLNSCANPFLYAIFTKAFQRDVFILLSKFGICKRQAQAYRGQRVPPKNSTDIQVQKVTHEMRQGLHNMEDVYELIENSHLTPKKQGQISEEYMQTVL
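HEK 293 cells stably expressing TSHR and a cAMP-gated CNG channel; parental CNG-only cells as counterscreen. Cells preloaded 60 min with membrane potential dye plus 100 uM RO 20-1724, then compound 30 min; fluorescence read at 590 nm.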
BRCT inh red: qHTS Assay for Inhibitors of BRCT-Phosphoprotein Interaction (Red Fluorophore); Breast cancer type 1 susceptibility protein (Homo sapiens), P38398; BRCT-phosphopeptide binding, red fluorescence polarization; Potency, µM (series often up to 76.9 µM), for inactives: at the top dose activity change, negative = inhibition, hits mostly inhibitors; 0.03% of 75,000 active; AID 892, 2007; note: % is set by controls: 0 for no effect and ±100 for the full control effect
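Rhodamine-labelled pBACH1 10-mer (100 nM) bound to BRCT domain (100 nM) at pH 7.3; compounds incubated 12 min room temperature, polarization read. Free peptide defines full inhibition; unlabelled decapeptide titrated as control.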
HEK293 cAMP cs: qHTS Assay for Agonists of the Thyroid Stimulating Hormone Receptor: Activators of Intracellular cAMP Concentrations in Parental HEK 293; Potency, µM (highest dose often 57.1 µM), inactives show at the top dose activation, hits mostly activators; 2.5% of 73,000 active; parental HEK293 CNG cAMP sensor, membrane potential fluorescence; note: potency is the fitted concentration of half-maximal effect; % of control where 0% means no effect; nearly all actives have a fitted effect of over 55% in size
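Counterscreen for endogenous-receptor signalling: CNG-channel HEK 293 cells report cAMP rise by membrane depolarization. After 60 min dye equilibration with 100 uM RO 20-1724, compounds incubated 30 min before bottom-read fluorescence at 590 nm.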
BRCT PPI green: qHTS Assay for Inhibitors of BRCT-Phosphoprotein Interaction (Green Fluorophore) | 0.05% of 75,000 active | AID 875, 2007 | BRCA1 BRCT-phosphopeptide binding, green fluorescence polarization | Breast cancer type 1 susceptibility protein (Homo sapiens), P38398 | Potency, µM (highest dose often 76.9 µM), for the others: top-dose activity change, negative = inhibition, actives largely listed as inhibitors;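 note: potency is the fitted concentration of half-maximal effect; plate controls were peptide without protein for full effect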
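Compounds were incubated for 12 min at room temperature with a complex of 100 nM fluorescein-tagged pBACH1 decapeptide and 250 nM His-tagged BRCT protein. Buffer was phosphate pH 7.3 with EDTA, DTT and Tween 20. Disruption of binding lowers the polarization signal.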
Hsp90 Hop PPI: qHTS Assay for Disrupters of an Hsp90 Co-Chaperone Interaction. 0.44% of 71,000 active. AlphaScreen TPR2A-His6 binding biotin-Hsp90 C-terminal peptide. Potency, µM (highest dose often 57 µM), for inactives: at the highest dose activity change, negative = inhibition. Hsp90 C-terminal peptide / TPR2A (Hop) interaction, human; active = well fitted curve in either direction with a large enough effect; inconclusive = small, poorly fitted or top-dose-only effect, or another doubt; note: potency is the fitted concentration of half-maximal effect; % is set by controls: 0 for no effect and ±100 for the full control effect
Active calls of the source: *; [ ] = dose if it differs, or a comment. Unless noted, calls come from the whole dose curve; as a rule, active = well fitted curve in the direction sought with a large enough effect; inconclusive = small, poorly fitted or top-dose-only effect, or another doubt; inactive = no such curve, though single readings can be large; an effect the other way counts as inactive or inconclusive.

What do the screens show for `CN(Cc1ccco1)c1nc(-c2cccnc2)nc2ccccc12`?
TsaE inh: inactive; TSHR ag: inconclusive; BRCT inh red: -2%; HEK293 cAMP cs: 25µM*; BRCT PPI green: 1%; Hsp90 Hop PPI: -5%

How did O=C(NCc1ccc2c(c1)OCO2)c1ccc(COc2cccc(Cl)c2)o1 do in these assays?
TsaE inh: inactive; TSHR ag: inconclusive; BRCT inh red: 0%; HEK293 cAMP cs: 20µM*; BRCT PPI green: 0%; Hsp90 Hop PPI: 12%

What do the screens show for `COc1cccc(Cn2c(=O)cnc3cnc(OCc4ccccc4)nc32)c1`?
TsaE inh: inactive; TSHR ag: inconclusive; BRCT inh red: -1%; HEK293 cAMP cs: inconclusive; BRCT PPI green: 0%; Hsp90 Hop PPI: -1%

How did CN(Cc1ccco1)c1nc(-c2ccccc2Cl)nc2ccccc12 do in these assays?
TsaE inh: inactive; TSHR ag: 18%; BRCT inh red: 2%; HEK293 cAMP cs: 23%; BRCT PPI green: -2%; Hsp90 Hop PPI: 8%

How did COC(=O)c1ccccc1NC(=O)c1cnn2c(C(F)F)cc(C3CC3)nc12 do in these assays?
TsaE inh: inactive; TSHR ag: inconclusive; BRCT inh red: 0%; HEK293 cAMP cs: 16µM*; BRCT PPI green: 4%; Hsp90 Hop PPI: 4%

Results for Cc1cc(NC(=O)c2cc(-c3cccnc3)nc3c(C)c(C)ccc23)no1 ?
TsaE inh: inactive; TSHR ag: inconclusive; BRCT inh red: 0%; HEK293 cAMP cs: 25µM*; BRCT PPI green: 2%; Hsp90 Hop PPI: -5%

Results for COc1ccccc1-c1nc(N(C)Cc2ccco2)c2ccccc2n1 ?
TsaE inh: inactive; TSHR ag: inconclusive; BRCT inh red: 0%; HEK293 cAMP cs: 25µM*; BRCT PPI green: -1%; Hsp90 Hop PPI: -5%

How did O=c1c(-c2ccc(F)cc2)nc2cncnc2n1C1CC1 do in these assays?
TsaE inh: inactive; TSHR ag: 2%; BRCT inh red: 0%; HEK293 cAMP cs: 11%; BRCT PPI green: -3%; Hsp90 Hop PPI: -4%

How did COc1ccc2[nH]cc(CCNc3ccnc(-c4ccc(N(C)C)cc4)n3)c2c1 do in these assays?
TsaE inh: inactive; TSHR ag: 16%; BRCT inh red: -1%; HEK293 cAMP cs: 5%; BRCT PPI green: 0%; Hsp90 Hop PPI: inconclusive

What do the screens show for `COCCNc1cc(-c2ccccc2C(F)(F)F)ncn1`?
TsaE inh: inactive; TSHR ag: inconclusive; BRCT inh red: 0%; HEK293 cAMP cs: 0.32µM*; BRCT PPI green: 0%; Hsp90 Hop PPI: -14%

Results for O=C(COc1ccccc1)Nc1ccccc1N1CCN(c2ccccc2)CC1 ?
TsaE inh: inactive; TSHR ag: inconclusive; BRCT inh red: 0%; HEK293 cAMP cs: inconclusive; BRCT PPI green: 0%; Hsp90 Hop PPI: 2%

Results for CC(C)C(c1nnnn1Cc1ccco1)N1CCN(C2CCCC2)CC1 (configuration not stated) ?
TsaE inh: inactive; TSHR ag: inconclusive; BRCT inh red: 0%; HEK293 cAMP cs: inconclusive; BRCT PPI green: 0%; Hsp90 Hop PPI: inconclusive

How did Nc1ccccc1C(=O)C[C@@H](N)C(=O)O do in these assays?
TsaE inh: inactive; TSHR ag: -2%; HEK293 cAMP cs: 1%; Hsp90 Hop PPI: inconclusive

Results for Cc1ccc([N+](=O)[O-])c(N)c1 ?
TsaE inh: inactive; TSHR ag: 4%; BRCT inh red: 0%; HEK293 cAMP cs: 13%; BRCT PPI green: 2%; Hsp90 Hop PPI: -5%

Results for Fc1ccc(-n2c(Cc3ccccc3)nnc2SCc2nc(-c3cccs3)no2)cc1 ?
TsaE inh: inactive; TSHR ag: inconclusive; BRCT inh red: -2%; HEK293 cAMP cs: 25µM*; BRCT PPI green: 2%; Hsp90 Hop PPI: -2%

How did COC(=O)c1ccc(C(NC(=O)OCc2ccccc2)/C(C)=C/[C@@H](C)C(=O)Nc2ccc(OC)cc2)cc1 (some centres not stated) do in these assays?
TsaE inh: inactive; BRCT inh red: 0%; HEK293 cAMP cs: 24%; BRCT PPI green: -1%; Hsp90 Hop PPI: 1%

What do the screens show for `CN1C[C@@H](C(=O)N[C@]2(C)O[C@]3(O)[C@H]4CCCN4C(=O)[C@H](Cc4ccccc4)N3C2=O)C[C@H]2c3cccc4[nH]cc(c34)C[C@@H]21`?
TsaE inh: inactive; TSHR ag: -10%; BRCT inh red: 0%; HEK293 cAMP cs: -5%; BRCT PPI green: 2%; Hsp90 Hop PPI: -11%

How did CCC/C=C(\CCC)C(NC(=O)c1ccccc1)c1ccc(C(=O)OC)cc1 (configuration not stated) do in these assays?
TsaE inh: inactive; TSHR ag: inconclusive; BRCT inh red: -4%; HEK293 cAMP cs: 3.2µM*; BRCT PPI green: -3%; Hsp90 Hop PPI: 18%

Results for Cc1ccc2oc(=O)n(Cc3ccccc3OC(C)C)c2c1 ?
TsaE inh: inactive; TSHR ag: inconclusive; BRCT inh red: 0%; HEK293 cAMP cs: 25µM*; BRCT PPI green: 0%; Hsp90 Hop PPI: 25%

What do the screens show for `Cn1c(=O)c(CCc2ccccc2)nc2cnc(Oc3ccccc3)nc21`?
TsaE inh: inactive; TSHR ag: inconclusive; BRCT inh red: -2%; HEK293 cAMP cs: inconclusive; BRCT PPI green: 14%; Hsp90 Hop PPI: 6%

Results for CCOC(=O)c1c(NC(=O)CN(CC)CC)sc2c1CCN(C(=O)OCC)C2 ?
TSHR ag: inconclusive; BRCT inh red: -4%; HEK293 cAMP cs: inconclusive; BRCT PPI green: -1%

How did Cc1ccc(Cn2c(SCC(C)C)nc3c2c(=O)n(C)c(=O)n3C)cc1 do in these assays?
TsaE inh: inactive; TSHR ag: inconclusive; BRCT inh red: -1%; HEK293 cAMP cs: 25µM*; BRCT PPI green: -1%; Hsp90 Hop PPI: 1%

What do the screens show for `COC(=O)[C@@]1(Cc2ccc(OC)cc2)[C@H]2c3cc(C(=O)N(C)C)n(Cc4ccsc4Br)c3C[C@H]2CN1C(=O)c1ccccc1`?
TsaE inh: inactive; TSHR ag: inconclusive; BRCT inh red: 0%; HEK293 cAMP cs: 6.3µM*; BRCT PPI green: 0%; Hsp90 Hop PPI: -23%

Bioassay records (PubChem)
